# Test results published in PubChem BioAssay AID1014 (NMMLSC, 2008).
# Activity calls are given as the source filed them. Rule as the data show it: active = inhibition of mean fluorescence above about 33%; inactive = the rest.
# Experiment: quorum sensing inhibitors in bacterial reporter, SAR follow-up, flow cytometry, SAR analogs (AID 1014);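 also: Staphylococcus aureus RN6390 with RNAIII-GFP reporter stimulated by AIP; bacteria incubated with compound for 3 hours at 37 °C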
# Details: at 20 µM, stronger effect = higher value; inhibition of percent positive cells: flow cytometry fluorescence, measured here: percent reporter-positive cells
Structure (SMILES),inhibition of mean fluorescence,inhibition of percent positive cells
NC1=NC(=O)CC(C(=O)Nc2ccccc2)S1 (centres undefined),-19.2% (inactive),-0.6%
O=C(NC1CCCC1)C(c1cc2c(cc1[N+](=O)[O-])OCO2)N1CCOCC1 (centres undefined),-11.5% (inactive),-0.1%
CC1CCCN(CCC(=O)Nc2ccc3c(c2)OCO3)C1 (centres undefined),-15.3% (inactive),-1.5%
COc1ccc(OC)c(C(=O)c2coc3ccc(O)cc23)c1,-21.9% (inactive),0%
O=C(NCC(c1cccnc1)N1CCc2ccccc21)c1cccc(Br)c1 (centres undefined),29.6% (inactive),0.1%
CCc1ccc(S(=O)(=O)c2nnn3c2nc(Nc2ccc(OC)cc2)c2sccc23)cc1,5.8% (inactive),-0.5%
CC1CC(C)CN(C(C(=O)Nc2ccc(C(C)C)cc2)c2ccc3c(c2)OCO3)C1 (centres undefined),19.3% (inactive),-1.5%
COc1ccc(S(=O)(=O)c2nnn3c2nc(Nc2ccc(C)cc2)c2ccccc23)cc1,8.2% (inactive),-0.3%
CC1CCN(CC2CCN(C(=O)Nc3ccc4c(c3)OCCO4)CC2)CC1,-3.7% (inactive),0%
CCOC(=O)c1cnc2c(OC)cccc2c1Nc1ccccc1C(=O)O,-42.9% (inactive),-1.1%
N#Cc1c(NC(=O)COc2ccccc2)sc2c1CCCC2,-5% (inactive),2.5%
CC(=O)c1cc2cc(O)ccc2o1,-1% (inactive),0.8%
CCc1ccc(Nc2nc3c(S(=O)(=O)c4ccc(C)cc4)nnn3c3ccccc23)cc1,19.1% (inactive),-1.1%
O=C(Nc1ccc2c(c1)OCCO2)C(c1ccc(F)cc1)N1CCCCC1 (centres undefined),12.6% (inactive),-0.6%
Cc1ccc(N=C2NC(=O)CC(C(=O)Nc3cccc4ccccc34)S2)cc1 (centres undefined),-4.5% (inactive),-0.7%
COC(=O)c1c(C)oc2cc(Br)c(O)cc12,-18% (inactive),-1%
COc1ccc(C(=O)NCC(c2cccnc2)N2CCN(c3ccc(F)cc3)CC2)cc1OC (centres undefined),3.4% (inactive),0%
O=C(NCC(c1cccnc1)N1CCN(c2ccc(F)cc2)CC1)C1CCCCC1 (centres undefined),-37% (inactive),0.5%
O=C(NCC(c1cccnc1)N1CCN(c2ccc(F)cc2)CC1)c1ccccc1 (centres undefined),10% (inactive),-0.2%
CC1CC(C)CN(C(C(=O)Nc2ccc(C(C)C)cc2)c2cc3c(cc2[N+](=O)[O-])OCO3)C1 (centres undefined),-12.5% (inactive),-0.1%
NC1=NC(=O)CC(C(=O)Nc2cccc3ccccc23)S1 (centres undefined),20.2% (inactive),1.5%

Structure (SMILES),inhibition of mean fluorescence,inhibition of percent positive cells
O=C(NCC(c1cccnc1)N1CCOCC1)c1cccc(Cl)c1 (centres undefined),-6.2% (inactive),0.6%
O=C(NCC(c1cccnc1)N1CCN(c2ccccc2)CC1)c1cccs1 (centres undefined),47.7% (active),1.1%
CCOC(=O)C1CCN(C(C(=O)Nc2ccc3c(c2)OCO3)c2ccccc2)CC1 (centres undefined),-1% (inactive),-0.4%
COc1ccc(S(=O)(=O)c2nnn3c2nc(Nc2ccccc2C)c2ccccc23)cc1,-17.1% (inactive),0.4%
CCOC(=O)C1=C(c2ccccc2)NC(SCC(=O)Nc2sc3c(c2C(=O)OCC)CCCC3)=C(C#N)C1c1ccco1 (centres undefined),-27.4% (inactive),0.1%
CC(NC(=O)c1cccc(F)c1)C(c1cccs1)N1CCN(c2ccccc2F)CC1 (centres undefined),16.4% (inactive),0.2%
O=CN1CCN(C(C(=O)NC2CCCC2)c2cc3c(cc2[N+](=O)[O-])OCO3)CC1 (centres undefined),-8.7% (inactive),-0.6%
CCOc1ccc(Nc2nc3c(S(=O)(=O)c4ccccc4)nnn3c3ccccc23)cc1,-16.3% (inactive),-0.2%
CC1CCCN(C(C(=O)Nc2ccc(C(C)C)cc2)c2ccc3c(c2)OCO3)C1 (centres undefined),23.8% (inactive),0.5%
N#Cc1c(NC(=O)CCN2C(=O)c3ccccc3C2=O)oc(-c2ccccc2)c1-c1ccccc1,19.7% (inactive),-0.3%
O=C(NCC(c1cccnc1)N1CCN(Cc2ccccc2)CC1)c1ccccc1 (centres undefined),12.3% (inactive),-0.4%
COc1ccccc1N1CCN(C(CNC(=O)c2cccc(Cl)c2)c2cccnc2)CC1 (centres undefined),72.3% (active),15.4%
O=C(Nc1ccc2c(c1)OCO2)C(c1ccc(Cl)cc1)N1CCN(C(=O)c2ccco2)CC1 (centres undefined),2.2% (inactive),-0.3%
O=C(O)c1sc2ccccc2c1Nc1ccccc1,-2.8% (inactive),0.6%
Cc1cccc(Nc2nc3c(S(=O)(=O)c4ccccc4)nnn3c3ccccc23)c1,3.1% (inactive),0.2%
O=C(Nc1ccc2c(c1)OCO2)C(c1ccccc1)N1CCCCC1 (centres undefined),40.3% (active),-0.7%
O=C(NCCN1CCN(c2ccccc2)CC1)c1cccc(Cl)c1,-5.6% (inactive),0%
N#Cc1c(NC(=O)CN2C(=O)c3ccccc3C2=O)oc(-c2ccccc2)c1-c1ccccc1,41.7% (active),0.2%
Cc1ccc(Nc2nc3c(S(=O)(=O)c4ccccc4)nnn3c3ccccc23)cc1,-19% (inactive),0.4%
CCOC(=O)c1c(-c2cc(Br)c(OC)c(Br)c2)oc2ccc(O)cc12,-2.7% (inactive),-0.6%
O=C(Nc1ccc2c(c1)OCO2)C(c1ccc(Cl)cc1)N1CCC2(CC1)OCCO2 (centres undefined),-0.5% (inactive),-0.8%
